Each structure is given as a SMILES string. Among all 16,000 compounds or so, about 5,100 (32%) were called active. Roughly 25% stayed inconclusive and do not appear here. The call rests on the fitted dose curve; in most records, active means well fitted curve in the direction sought with a large enough effect; inconclusive means small, poorly fitted or top-dose-only effect, or effect the other way; inactive means no such curve, though single readings can be large or run the other way. This is one part of the list.
On the % scale 0 is the no-effect control and ±100 the full control effect.

Chain of Cytochrome P450 3A4 (Homo sapiens) (P08684 whole entry, looked up): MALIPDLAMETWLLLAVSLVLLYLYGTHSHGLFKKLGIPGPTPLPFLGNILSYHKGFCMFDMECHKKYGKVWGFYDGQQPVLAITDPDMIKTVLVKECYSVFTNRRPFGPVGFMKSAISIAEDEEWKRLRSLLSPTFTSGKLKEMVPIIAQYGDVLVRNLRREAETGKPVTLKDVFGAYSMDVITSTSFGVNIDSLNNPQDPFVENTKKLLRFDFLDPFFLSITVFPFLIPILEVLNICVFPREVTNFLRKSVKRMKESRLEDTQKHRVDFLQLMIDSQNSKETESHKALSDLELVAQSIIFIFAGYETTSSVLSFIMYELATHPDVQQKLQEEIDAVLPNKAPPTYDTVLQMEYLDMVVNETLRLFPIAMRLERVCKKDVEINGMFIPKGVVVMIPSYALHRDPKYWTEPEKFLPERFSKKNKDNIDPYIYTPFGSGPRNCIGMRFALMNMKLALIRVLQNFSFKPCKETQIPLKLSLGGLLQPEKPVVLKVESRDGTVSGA

The assay has as its target Cytochrome P450 3A4 (Homo sapiens) (UniProt P08684). Description: Cytochrome panel assay with activity outcomes. To be noted: recombinant CYP, pro-luciferin dealkylation, luminescence, p450-cyp3a4; series mostly up to 57.1 µM.
Turning to `O=C(O)[C@H](CCc1ccccc1)N1C(=O)c2ccccc2C1=O`, the activity, negative = inhibition is 9.26% [at 11.4 µM] (inactive). Usually AC50 stands for the midpoint of the concentration-response curve, whichever way the signal moves. With `CC(=O)N[C@H](c1ccccc1)[C@@]1(C)C[C@@H]1[C@@H](C)C(=O)Nc1ccc2ccccc2c1`, the AC50 is 7.94 µM (active). Same read-out and setting: the value for `CC[C@H](NC(C)C)[C@H](O)c1ccc(O)c2[nH]c(=O)ccc12` was “inactive”; that for `CCc1ccc2c(c1)cc(CN(C(=S)Nc1cccc(C)c1)C1CC1)c1nnnn12` was 2.24 µM (active); that for `O=C1NC(=O)C(c2ccccc2)(c2ccccc2)N1` was “inactive”. On to `COc1cc2c(cc1OC)C(C(=O)N1CCN(c3ccccn3)CC1)C(c1cccs1)N(C)C2=O` (centres undefined), for which the AC50 is 4.47 µM (active). On the same count and under the same terms, the value for `O=C(Nc1cccc(NC(=O)c2ccc(-c3cccc(Br)c3)o2)c1)c1ccco1` was 5.01 µM (active). With `COc1ccc(-c2nc(-c3cccc(C)c3)nc(N3CCN(C)CC3)c2C#N)cc1`, the activity, negative = inhibition is -13.1% [at 2.29 µM] (inactive).

As for `COc1ccc(-n2c(=O)cnc3cnc(Oc4cccc(Cl)c4)nc32)cc1`, the AC50 is 10 µM (active). Take `COc1cccc(Nc2ncc3nc(-c4ccccc4)c(=O)n(C)c3n2)c1`: the AC50 result is “inactive”. With `c1ccc2c(Nc3ccncc3)nc(-c3ccc4c(c3)OCO4)nc2c1`, the AC50 was 0.501 µM (active).

Take `N[C@@H](C(=O)O)c1ccc(C(=O)O)cc1`: the AC50 entry was “inactive”. The same measure, in the same setting: the value for `COc1ccccc1-c1nccc(NC2CCNCC2)n1` was “inactive”; that for `COc1cc(NC(=S)NC(=O)c2c(OC)cccc2OC)ccc1NC(=O)c1cccs1` was 3.16 µM (active); that for `CC1(C)CC(=O)C2=C(C1)Oc1nc3ccccc3cc1C2C(C#N)C#N` (centres undefined) was 14.1 µM (active). Regarding `Nc1ccn([C@H]2O[C@@H](COP(=O)(O)O)[C@@H](O)[C@H]2O)c(=O)n1`, the activity, negative = inhibition was -4.22% [at 11.4 µM] (inactive). In the case of `N#Cc1cccc(-c2nc(N3CCNCC3)c3ccccc3n2)c1`, the AC50 was 31.6 µM (active).

For the molecule `Cc1cc(O)c(C(C)C)cc1N=Cc1ccccc1O`, the AC50 is 3.16 µM (active). Same read-out and setting: the value for `Cc1ccc(-n2nnnc2SCC(=O)NNC(=O)c2ccco2)c(C)c1` was 22.4 µM (active). As for `CC(=O)Nc1ccc(N2C(=O)CC(c3ccccc3)CC2=O)cc1`, the activity, negative = inhibition is 1.08% [at 2.29 µM] (inactive).

Turning to `Nc1nc(N)c2nn(-c3ccc(C(=O)O)cc3)nc2n1`, the activity, negative = inhibition is -6.41% [at 11.4 µM] (inactive). Take `CCN1C(=O)C=CC1=O`: the AC50 entry was “inactive”. Still for that read-out and setting: the value for `Cc1ccc(S(=O)(=O)ON=C2CCN(S(=O)(=O)c3ccccc3)CC2)cc1` was “inactive”. Take `CS(=O)(=O)Nc1cccc(-c2ccc3ncnc(NCc4cccnc4)c3c2)c1`: the AC50 was 0.398 µM (active). For the molecule `CC1=C(C(=O)O)N2C(=O)C(NC(=O)c3ccn(C)n3)C2SC1` (centres undefined), the AC50 entry is “inactive”.

Take `N[C@H](C(=O)O)c1cccc(O)c1`: the AC50 entry was “inactive”. On the same count and under the same terms, the value for `C/C(=N\N=C1\NC(=O)CC(C(=O)O)S1)c1cccs1` (centres undefined) was “inactive”.

For the molecule `C[C@@H](C(=O)O)c1ccc(C(=O)c2cccs2)cc1`, the activity, negative = inhibition was -4.04% [at 25.6 µM] (inactive). With `CCCCCC/C(C)=C1/SC(=S)NC1=O`, the activity, negative = inhibition is -11.2% [at 2.29 µM] (inactive).

As to `COc1ccc(Nc2ncc(C(=O)N3CCN(c4ccc(F)cc4)CC3)c3ccccc23)cc1`, the activity, negative = inhibition was -5.25% [at 2.29 µM] (inactive). On the same count and under the same terms, in the case of `CNC(=O)c1c(I)c(C(=O)NCC(=O)Nc2c(I)c(C(=O)O)c(I)c(C(=O)NCCO)c2I)c(I)c(N(C)C(C)=O)c1I` it was -1.74% [at 25.6 µM] (inactive). On to `COc1cccc(-c2ccc3ncnc(N(C)C)c3c2)c1`, for which the AC50 is 7.94 µM (active). The same measure, in the same setting: the value for `CC1CCOC2(O1)C(=O)N(CN1CCN(c3ccccc3F)CC1)c1ccccc12` (centres undefined) was “inactive”; that for `CCCc1c(OCCCOc2ccc(OCC(=O)O)cc2)ccc(C(C)=O)c1O` was “inactive”. On to `CN(C)c1ncc2nc(-c3cccs3)c(=O)n(C[C@H]3CCCO3)c2n1`, for which the AC50 is 25.1 µM (active).

Consider `N=C(N)SCc1ccc(Cl)cc1Cl` (tested in a mixture with another compound), for which the activity, negative = inhibition was -3.48% [at 11.4 µM] (inactive). As to `CCN(CC)C(=O)Cn1cc(/C=C(\C#N)C(=O)N2CCN(c3ccccc3)CC2)c2ccccc21`, the half-maximal activity concentration (AC50) was 0.891 µM (active). The same measure, in the same setting: the value for `Cc1cc(C)n(-c2nc(Nc3ccccc3C)nc(-n3nc(C)cc3C)n2)n1` was 7.94 µM (active).

Take `O=c1c(-c2nc3ccccc3s2)cccn1Cc1ccc(Cl)cc1`: the AC50 was 14.1 µM (active). Same read-out and setting: in the case of `Cn1c(N)c(C(=O)CSc2ccc3c(c2)OCCO3)c(=O)n(C)c1=O` it was 5.62 µM (active); in that of `O=S1(=O)C=C(Oc2ccc3ccccc3c2)c2ccccc21`, “inactive”. In the case of `CC1=CC(=O)CC(C)(C)[C@]1(O)/C=C\C(C)=C\C(=O)O`, the activity, negative = inhibition was -1.41% [at 11.4 µM] (inactive). The same measure, in the same setting: in the case of `c1ccc([C@H](CCN2CCCC2)c2ccccn2)cc1` it was -2.32% [at 11.4 µM] (inactive). Regarding `O=C(CSc1nc2ccccc2c(=O)n1CCCC(=O)N1CCCC1)NCc1ccco1`, the concentration at half-maximal activity (AC50) was 6.31 µM (active). As to `COC(=O)C1=C(C)NC(C)=C(C(=O)OCCSc2ccccc2)[C@@H]1C`, the concentration at half-maximal activity (AC50) was 10 µM (active). Take `COc1cc(C(=O)NC(=S)Nc2ccc(Cl)c(C(=O)O)c2)cc(OC)c1OC`: the activity, negative = inhibition is -9.66% [at 11.4 µM] (inactive). On the same count and under the same terms, in the case of `COc1cccc(NC(=S)NNC(=O)C(C)n2nc(C)c([N+](=O)[O-])c2C)c1` (centres undefined) it was -29.4% [at 2.29 µM] (inactive).

As to `CCc1c(C(=O)NCc2ccc3c(c2)OCO3)[nH]c(C)c1C(C)=O`, the AC50 is 0.891 µM (active).

Regarding `CN(Cc1cc(C(C)(C)C)cc(Br)c1O)Cc1cc(C(C)(C)C)cc(Br)c1O`, the activity, negative = inhibition is -11.7% [at 11.4 µM] (inactive). Take `C[N+](C)(C)CCCCCNCC12CC3CC(CC(C3)C1)C2`: the AC50 result was “inactive”. Regarding `CCCCc1nc(SCC(=O)Nc2ncccn2)n[nH]1`, the AC50 result was “inactive”. Still for that read-out and setting: the value for `CC(C)(C)c1ccc(CN(Cc2ccco2)Cc2nnnn2C2CCCC2)cc1` was 1.41 µM (active). In the case of `O=S(=O)(c1ccccc1)N1CCC[C@@]2(CCN(C(c3ccccc3)c3ccccc3)C2)C1`, the half-maximal activity concentration (AC50) was 3.16 µM (active).

As to `C[N+](C)(C)/N=C\c1ccc(O)c(O)c1`, the activity, negative = inhibition is -21.1% [at 11.4 µM] (inactive). Consider `CC12CCC(C(=O)O)(C/C1=N\O)C2(C)C` (centres undefined), for which the AC50 entry was “inactive”. `CC(=O)Nc1ccc(NC(=O)CC2Nc3cccc4cccc(c34)NC2=O)cc1` (centres undefined): the half-maximal activity concentration (AC50) is 10 µM (active). Regarding `CCn1cc(C(=O)O)c(=O)c2cnc(N3CCNCC3)nc21`, the AC50 result was “inactive”. On the same count and under the same terms, in the case of `N#Cc1cccc(-c2cc(NCc3cccnc3)ncn2)c1` it was 2.51 µM (active); in that of `Oc1cc(O)c2c(c1)O[C@H](c1ccc(O)c(O)c1)[C@H](O)C2`, “inactive”.
